MAPPIT interaction score data for 2 molecules are collected here from the supplement of paper PMC10105736.

Values without a mark were called inactive.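 Rule for the calls: active = MAPPIT score above the 99th percentile of random reference set scores in the same batch; inactive = at or below it.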

Test in all cases: MAPPIT interaction score (arbitrary units); higher = stronger binary interaction signal, active = hit call of the paper
In one test the target is CG14767. The settings on record: pair source set: RRS. As to the method:
(§1)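 MAPPIT in HEK293T cells: Drosophila bait and prey ORFs (from the FlyBi ORF collection) were co-transfected in quadruplicate, with two wells stimulated by erythropoietin. Interaction-dependent JAK-STAT activation was read out with a STAT-responsive firefly luciferase reporter. Positive calls use the 99th percentile of random reference set (RRS) scores within each batch […]. Batches Dvs01 and Dvs02 used the N-N configuration and Dvs04 the N-C configuration. Pairs come from FlyBi screens, CuraGen, DPiM, Finley Y2H, Lit-BM-16, Lit-BS-16 and RRS.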

The target of another test is CG30472. The settings on record: MAPPIT configuration: N-N; pair source set: RRS. The protocol:
as §1

Another test deals with trbd. The settings on record: MAPPIT configuration: N-N; pair source set: screen_1. The protocol: as §1
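Note: HEK293T cells with Epo stimulation, STAT-responsive firefly luciferase reporter, fold induction versus unstimulated cells divided by the larger fold induction of two negative controls lacking either bait or prey.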

B1: nAChRbeta1 (protein)
chain: MESSCKSWLLCSILVLVAFSLVSASEDEERLVRDLFRGYNKLIRPVQNMTQKVGVRFGLAFVQLINVNEKNQVMKSNVWLRLVWYDYQLQWDEADYGGIGVLRLPPDKVWKPDIVLFNNADGNYEVRYKSNVLIYPTGEVLWVPPAIYQSSCTIDVTYFPFDQQTCIMKFGSWTFNGDQVSLALYNNKNFVDLSDYWKSGTWDIIEVPAYLNVYEGDSNHPTETDITFYIIIRRKTLFYTVNLILPTVLISFLCVLVFYLPAEAGEKVTLGISILLSLVVFLLLVSKILPPTSLVLPLIAKYLLFTFIMNTVSILVTVIIINWNFRGPRTHRMPMYIRSIFLHYLPAFLFMKRPRKTRLRWMMEMPGMSMPAHPHPSYGSPAELPKHISAIGGKQSKMEVMELSDLHHPNCKINRKVNSGGELGLGDGCRRESESSDSILLSPEASKATEAVEFIAEHLRNEDLYIQTREDWKYVAMVIDRLQLYIFFIVTTAGTVGILMDAPHIFEYVDQDRIIEIYRGK
As to B1, the MAPPIT interaction score with CG14767 (MAPPIT configuration: N-C) is 0.324; with CG14767 (MAPPIT configuration: N-N), 0.0737; in the test with CG30472 it was -0.0464.

B2: CG5902 (protein)
chain: MSNSHYNNYQQQQPHSSNGDPEYQHQQMVHQPQRFSNGHGMKTVAVPDMCLFCFEVLDCELNNVDGPSVPVFSNDAYPLFVTWKIGRDKRLRGCIGTFSAMELHHGLREYALTSAFKDSRFAPISRDELPRLTVSVSILQNFEEAQGHLDWQLGVHGIRIEFLTERGCKRTATYLPQVATEQGWDQLQTIDSLLRKGGYRAAITPETRKSIKLTRYRSQEIQMHYKEYREYQERRAQFGKVQC
Take B2: in the test with trbd, the MAPPIT interaction score was 2.52 (active).
